Our source for the composite z-score values is PubChem BioAssay.

Structures are written as SMILES.

The assay is described as follows: binders of probe aHhip on microarray, primary screen, stem cell growth factor project, biochemical, small-molecule microarray, fluorescence 635/667 (AID 1087).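 Further: score merges spot fluorescence at 667nm with spot signal to noise ratio.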 Particulars: higher = more signal.
`O=C1O[C@H](c2ccccc2)[C@H](c2ccccc2)N2[C@H]1[C@@H](C(=O)Nc1nc3ccccc3s1)[C@]1(C(=O)Nc3ccc(C#CCCO)cc31)[C@H]2c1ccc(OCCO)cc1` yielded a composite z-score of 0.224.
The same measure for `O=C1OCCC/C=C\[C@H]2OC34C=CCN(Cc5ccccc5)C(=O)[C@H]3N(CCCCCCO)C(=O)[C@@H]4C12` (stereo not given in full): -0.0003; for `C=CC[C@]1(C(=O)N2CCCCC2)N=C(c2ccc(OCCCO)cc2)O[C@H]1c1ccccc1`: 1.27.
Take `COc1ccc(C(=O)O[C@H]2CC[C@]3(C)C4=C(CCC3C2(C)C)[C@]2(C)CC[C@H]([C@H](C)CCCC(C)C)[C@@]2(C)CC4)cc1` (stereo not given in full): the composite z-score came out at 0.0749.
Turning to `C[C@]1(C(=O)NC2CC2)c2ccccc2C(=O)N(Cc2cc(C(F)(F)F)cc(C(F)(F)F)c2)[C@H]1c1ccc(CO)cc1`, the composite z-score is -0.0994.
Regarding `NCCCCCNC(=O)[C@@H]1C[C@@H]2C(=O)NCC(=O)N2[C@@H]1c1ccc(O)cc1`, the composite z-score was -0.0994.
As for `[N-]=[N+]=Nc1ccccc1C[C@@]1(C(=O)NCCN2CCOCC2)N=C(c2ccc(OCCCO)cc2)O[C@@H]1c1ccccc1`, the composite z-score is -0.286.
Then `Cc1ccc(S[C@]2(C(=O)NC3CC3)CC(=O)N(C3Cc4ccccc4C3)[C@@H]2c2ccc(CO)cc2)cc1`, with -0.134.
The same measure for `C=C(/C(=C/C[C@@H](OC(C)=O)c1ccc(OCCO)cc1)c1cnc2ccccc2c1)C(C)C`: -0.0645; for `CC1(C)[C@@H]2CC(C(O)C3C=CC4C(=O)N(c5ccccc5)C(=O)C4N3Nc3ccccc3)=C[C@H]1C2` (stereo not given in full): 0.142.
For the molecule `COC(=O)[C@@]1(Cc2ccc(F)cc2)[C@H]2c3cc(C(=O)N4CCCC4)n(Cc4cc(C)n(C)n4)c3C[C@H]2CN1C(=O)c1ccccc1`, the composite z-score came out at 0.28.
The same measure for `CC1CC/C=C\[C@H]2OC34C=CCN(c5ccc(Cl)cc5)C(=O)[C@H]3N(CCO)C(=O)[C@]4(C)C2C(=O)O1` (stereo not given in full): -0.106; for `O=C1O[C@H](c2ccccc2)[C@H](c2ccccc2)N2[C@H]1[C@@H](C(=O)O)[C@]1(C(=O)Nc3ccc(C#CCCO)cc31)[C@H]2c1ccc(O)cc1`: 0.437; for `COc1cc2c(cc1O)C=[N+](Cc1cccc(OC(F)(F)F)c1)CC2`: -0.374.
As for `COC(=O)c1c(CC[C@@H](CO)NC(=O)N[C@H](Cn2cc(Cc3ccccc3)nn2)C(C)C)oc(C(C)=O)c1C(=O)OC`, the composite z-score is -0.236.
Consider `O=C1O[C@H](c2ccccc2)[C@H](c2ccccc2)N2[C@H]1[C@@H](C(=O)N1CCN(c3ncccn3)CC1)[C@]1(C(=O)Nc3ccc(C#CC4=CCCCC4)cc31)[C@H]2c1ccc(O)cc1`, for which the composite z-score is -0.201.
In the case of `CN(C)CCCNC(=O)[C@@]1(c2ccc([N+](=O)[O-])cc2)CC(=O)N(C2CCCCC2)[C@@H]1c1ccc(CO)cc1`, the composite z-score was 0.0373.
The molecule `COc1ccc(C#Cc2ccc3c(c2)[C@]2(C(=O)N3)[C@H](c3ccccc3OCCO)N3[C@H](c4ccccc4)[C@H](c4ccccc4)OC(=O)[C@H]3[C@@H]2C(=O)O)cc1` had a composite z-score of 0.132.
Then `COc1ccc([C@H]2OC[C@@H]3CC4(CC=CC4)C(=O)N32)cc1`, with -0.236; and `COc1ccc(C(O)C2C=CC3C(=O)NC(=O)C3N2Nc2ccccn2)c2ccccc12` (stereo not given), with -0.0994; and `Cc1ccc(S[C@]2(C(=O)NC(C)C)CC(=O)N(Cc3ccccc3Cl)[C@@H]2c2ccc(CO)cc2I)cc1`, with -0.0994.
Take `C=CCOC(=O)[C@@H]1[C@H]2C(=O)O[C@H](c3ccccc3)[C@H](c3ccccc3)N2[C@H](c2ccc(OCCOC(=O)[C@@H]3C[C@@H]4C(=O)N5CCC[C@H]5C(=O)N4[C@@H]3c3ccc(O)cc3)cc2)[C@@]12C(=O)Nc1ccc(I)cc12`: the composite z-score was -0.069.
`CCN(CC)c1ccc(N2CC=CC34O[C@@H]5/C=C\CCCOC(=O)C5[C@H]3C(=O)N(CCO)[C@@H]4C2=O)cc1` (stereo not given in full): the composite z-score is -0.0061.
For `C=CCNC(=O)[C@@H]1[C@H]2C(=O)O[C@H](c3ccccc3)[C@H](c3ccccc3)N2[C@H](c2ccc(OCCO)cc2)[C@@]12C(=O)Nc1ccc(C#CCCO)cc12`, the composite z-score was -0.138.
With `COC(=O)C(CC#Cc1ccc2c(c1)[C@]1(C(=O)N2)[C@H](c2ccc(O)cc2)N2[C@H](c3ccccc3)[C@H](c3ccccc3)OC(=O)[C@H]2[C@@H]1C(=O)Nc1nc2ccccc2s1)C(=O)OC`, the composite z-score is -0.0672.
As to `CCOC(=O)C[C@H]1[C@H](OC(=O)c2cc3ccccc3oc2=O)[C@@H](NC(=O)C2CCCCC2)c2cc(OCCCO)ccc2N1C(=O)c1ccccc1`, the composite z-score is -0.0618.
Then `C=CC[C@@]1(C(N)=O)N=C(c2ccc(OCCCO)cc2)O[C@@H]1c1ccccc1CN=[N+]=[N-]`, with 0.0053; and `COc1ccc([Si](C)(C)[C@H]2[C@H](CCO)O[C@@]3(C(=O)N(C)c4c(Br)cc(C)cc43)[C@@H]2C)cc1`, with -0.196; and `C[C@@]1([C@@H](NC(=O)c2ccccc2)c2ccc(-c3ccccc3)cc2)C[C@H]1C1CCCCC1`, with 0.122.
On to `O=C1NC(=O)C2C1C=CC(C(O)C(c1ccccc1)c1ccccc1)N2Nc1ccc(Cl)cc1Cl` (stereo not given), for which the composite z-score came out at 0.0373.
The same measure for `COCCOC(=O)N1C(=O)[C@@]2(c3cc(C#Cc4ccc(OC)cc4)ccc31)[C@H](C(N)=O)[C@H]1C(=O)O[C@H](c3ccccc3)[C@H](c3ccccc3)N1[C@@H]2c1ccccc1OCCO`: 0.0431.
Consider `C#CCN(Cc1ccccc1Br)C(/C=C/c1ccccc1)CO` (stereo not given), for which the composite z-score was -0.236.
As to `CCCN1C(=O)[C@]2(CCS(=O)(=O)c3ccccc3)N=C(c3ccc(OCCCO)cc3)O[C@@H]2c2ccccc21`, the composite z-score is -0.0645.
In turn, `COCCOC(=O)N1C(=O)[C@@]2(c3cc(C#CCCO)ccc31)[C@H](C(=O)Nc1nc3ccccc3s1)[C@H]1C(=O)O[C@H](c3ccccc3)[C@H](c3ccccc3)N1[C@@H]2c1ccc(OCCO)cc1` displayed a composite z-score of 0.0176.
As for `CCCCC(=C=CC[C@@H](O)c1ccccc1OCCO)CCO`, the composite z-score was -0.236.
